# Measurements: paper PMC4336329 (PLoS ONE, 2015)
# The campaign covered roughly 310,000 compounds. About 14,000 (4.5%) showed an effect of 50% or more. The effect is printed as a negative number. This excerpt belongs to a sample that is enriched for strong results.
# Target: human ether-à-go-go-related gene (hERG) potassium channel (human, UniProt Q12809)
# Experiment: primary screen, population patch clamp on CHO cells stably expressing hERG; higher = less effect of the substance
# 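Further: peak tail current of the secondary pulse compared with the same well before compound.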
# Sequence of human ether-à-go-go-related gene (hERG) potassium channel (Q12809 whole entry, looked up): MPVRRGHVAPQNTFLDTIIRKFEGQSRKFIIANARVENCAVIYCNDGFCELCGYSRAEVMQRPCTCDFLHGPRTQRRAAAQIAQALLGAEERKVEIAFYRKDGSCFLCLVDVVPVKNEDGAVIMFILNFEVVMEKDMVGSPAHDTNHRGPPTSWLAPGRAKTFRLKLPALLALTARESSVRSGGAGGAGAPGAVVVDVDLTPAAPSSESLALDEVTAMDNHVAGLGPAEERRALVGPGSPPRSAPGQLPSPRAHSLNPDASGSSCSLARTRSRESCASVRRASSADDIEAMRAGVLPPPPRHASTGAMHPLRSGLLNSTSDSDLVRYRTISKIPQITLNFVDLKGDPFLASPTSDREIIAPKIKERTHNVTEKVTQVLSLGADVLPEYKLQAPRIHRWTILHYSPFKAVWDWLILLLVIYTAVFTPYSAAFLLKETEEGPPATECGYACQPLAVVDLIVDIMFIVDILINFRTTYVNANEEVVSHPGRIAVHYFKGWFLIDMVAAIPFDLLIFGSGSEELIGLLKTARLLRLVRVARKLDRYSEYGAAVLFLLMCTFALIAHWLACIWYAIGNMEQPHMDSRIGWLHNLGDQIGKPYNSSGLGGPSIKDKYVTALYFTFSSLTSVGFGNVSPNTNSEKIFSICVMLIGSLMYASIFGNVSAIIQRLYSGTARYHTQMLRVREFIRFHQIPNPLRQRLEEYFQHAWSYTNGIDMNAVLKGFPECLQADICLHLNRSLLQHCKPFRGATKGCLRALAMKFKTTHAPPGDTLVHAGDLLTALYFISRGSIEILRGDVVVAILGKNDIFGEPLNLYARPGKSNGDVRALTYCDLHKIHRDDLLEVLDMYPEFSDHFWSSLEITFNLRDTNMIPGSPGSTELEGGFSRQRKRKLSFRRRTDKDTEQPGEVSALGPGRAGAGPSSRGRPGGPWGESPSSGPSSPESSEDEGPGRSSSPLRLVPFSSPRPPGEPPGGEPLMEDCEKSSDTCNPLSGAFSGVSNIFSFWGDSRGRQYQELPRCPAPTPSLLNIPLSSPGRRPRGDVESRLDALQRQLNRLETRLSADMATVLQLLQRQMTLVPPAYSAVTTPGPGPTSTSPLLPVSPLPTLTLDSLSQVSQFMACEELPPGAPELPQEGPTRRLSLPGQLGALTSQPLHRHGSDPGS
row,Structure (SMILES),"hERG current change (%, negative = inhibition) at 10uM [%]"
1,Cc1cccc(CCNC(=O)C2CCCN(c3ncnc4c3nc3n4CCCCC3)C2)c1 (stereo not drawn),-59.8
2,N=c1c(C(=O)NCC2CCCO2)cc2c(=O)n3ccccc3nc2n1Cc1ccco1 (stereo not drawn),-78.7
3,COc1ccccc1NC(=O)CSc1ccc2nnc(-c3ccncc3)n2n1,-31.3
4,CCOC(=O)c1sc(N(Cc2ccccc2)C(=O)CSc2nnc(C3CC3)n2N)nc1C,-26.7
5,COCCCNC(=O)c1cn(Cc2c(F)cccc2Cl)nn1,-3.65
6,CCOC(=O)c1cnc2ccc(OCC)cc2c1NCc1cccnc1.Cl,-77.4
7,Cn1cc(CN2CCCC(C(=O)c3cc(F)ccc3F)C2)c2ccccc21 (stereo not drawn),-31.1
8,CCOC(=O)c1sc(=NC(=O)CCSc2ccccc2)n(C)c1C,-11.8
9,CCOc1ccc(-n2c(=O)c3c4c(sc3n(CC(=O)NCCCOC)c2=O)CCCCC4)cc1,-1.22
10,O=C(c1ccc(OC2CCN(Cc3ccc(C(F)(F)F)cc3)CC2)cc1)N1CCCCC1,-57.2
11,C[N+]1(CC(=O)NNc2c3ccccc3nc3ccccc23)CCOCC1.[Br-],3.64
12,CCOC(=O)c1c(NC(=S)Nc2ccccc2)sc2c1CCCCC2,17.3
13,CC(CN1CCN(c2ccccc2)CC1)c1ccccc1 (stereo not drawn),-25.5
14,O=C(NCCCN1CCCC1=O)c1ccccc1NS(=O)(=O)c1ccc(Br)cc1,1.59
15,COc1ccc(-n2c(=S)[nH]c3ccccc32)cc1,1.28
16,NNC(=O)c1nc[nH]c1C(=O)Nc1ccccc1,24.1
17,CNC(=O)c1cn(-c2ccc(Cl)cc2)c(=O)c2ccccc12,-9.43
18,CCOC(=O)c1sc(NC(=O)CN2CCCC2)c(C(=O)OCC)c1C,-6.37
19,Cc1cc(N)n(Cc2cccs2)n1,-2.95
20,Cc1ccc(S(=O)(=O)Nc2cccc(C(=O)N3CCCC3)c2)cc1F,-0.933
21,COc1ccccc1/C=C/[C@@H]1C[C@H]2CN(Cc3cccc(Cl)c3)C(=O)[C@]23CCCN13,-75.4
22,S=c1[nH]ncn1/N=C/c1ccc(N2CCOCC2)cc1,14.9
23,CCN(CC)C(=O)CSc1nnc(-c2ccccc2)c(-c2ccccc2)n1,-20.4
24,CCC(C)COC(=O)C(C#N)c1nc2ccccc2nc1N1CCCCC1 (stereo not drawn),-1.25
25,CC(C)(C)OC(=O)N1CCCN(C(=O)Nc2ccc(OC(F)(F)F)cc2)CC1,-22.6
26,O=C(Nc1ccc(S(=O)(=O)N2CCCC2)cc1)c1ccccc1,-7.24
27,COc1ccc(-c2coc3c(CN4CCOCC4)c(O)ccc3c2=O)cc1,-21.1

row,Structure (SMILES),"hERG current change (%, negative = inhibition) at 10uM [%]"
1,O=C(C1CCCCC1)N1CCC(CO)(Cc2ccccc2Cl)CC1,-15.3
2,Cc1nn(C)cc1C1C(C#N)=C(N)N(c2ccc(F)c([N+](=O)[O-])c2)C2=C1C(=O)CCC2 (stereo not drawn),11
3,CCOC(=O)C1CCCN(Cc2nc(N)nc(Nc3ccc(C)cc3)n2)C1 (stereo not drawn),-69.5
4,CC(C)N(CCNS(=O)(=O)c1ccc(Cl)cc1)C(C)C.Cl,-28.1
5,CCOc1ccccc1/C=N/Nc1nc2c(N)ncnc2n1[C@H]1O[C@@H](CO)[C@H](O)[C@@H]1O,-9.61
6,O=C1C2C3C=CC(C2C(=O)N1c1ccc(O)cc1)C1C2C(=O)N(c4ccc(O)cc4)C(=O)C2C31 (stereo not drawn),-10.7
7,CSCC[C@H](NC(=O)C(C)Oc1ccc(Cl)cc1)c1nc2ccccc2[nH]1 (stereo partly drawn),-7.16
8,CC1(C)N=C(/C=N/O)CN1O,11.7
9,N#Cc1c(-c2ccccc2)nc(-c2ccncc2)[nH]c1=O,-71.5
10,CSc1ccc(CN2CCC(CO)(Cc3ccc(Cl)cc3)CC2)cc1,-81.3
11,CC(C)(C)NC(=O)c1ccc2c(c1)C1C3CCC(C3)C1C(c1ccccc1)N2 (stereo not drawn),5.59
12,O=Cc1ccc(OCCCOc2cccc3cccnc23)cc1,-54.3
13,N/C(Cc1ccc([N+](=O)[O-])cc1)=N\OC(=O)C1CCCCC1,-3.44
14,Nc1ccccc1SSc1ccccc1N,27.7
15,N#Cc1c(N)n(-c2cccc(C(=O)O)c2)c2nc3ccccc3nc12,14.6
16,Cc1coc2cc3oc(=O)c(CCC(=O)N4C[C@H]5C[C@@H](C4)c4cccc(=O)n4C5)c(C)c3cc12,-42.5
17,N#Cc1nc(-c2ccccc2Cl)oc1N1CCN(C(=O)c2ccco2)CC1,-9.47
18,CCc1nnc(NC(=O)CN2CCN(Cc3ccc(F)cc3)CC2)s1,-13.6
19,O=C(Nc1ccccc1F)c1ccccc1-c1ccc(C(F)(F)F)cc1,-5.12
20,CCOC(=O)N1CCN(C(=O)C2CCCN(Cc3nc(-c4ccc(Cl)cc4)oc3C)C2)CC1 (stereo not drawn),-70.9
21,Cc1cc(C)n(-c2nc(NCCN(C)C)c3c4c(sc3n2)CCCC4)n1,-16.3
22,CCCCN1C(=O)C(C)=C(C)C1OCCc1ccc(OC)c(OC)c1 (stereo not drawn),18.2
23,O=C1/C(=C\c2ccc(Br)o2)Cc2ccccc21,2.56
24,CNC(=O)NC(=O)COC(=O)CCCOc1ccc(OC)cc1,20.5
25,CC(C)OCCCn1c(=NC(=O)c2ccncc2)c(C#N)cc2c(=O)n3ccccc3nc21,-74.2
26,CC(C(=O)Nc1ccc(Cl)cc1Cl)N1CC=C(c2ccccc2)CC1 (stereo not drawn),-28.1
27,CC1CC(C)CN(CCCNC(=O)c2c(O)nc3ccccn3c2=O)C1 (stereo not drawn),6.75
